Experimental data as given in PubChem BioAssay.
A number with no mark means an inactive call. A call without a number means that no potency is given here. For some assays here: Potency and affinity values are given separately. Activity calls are given as the source filed them. Unless noted, no rule for the calls is given here.

Legend:
[1] = antimalarial activity against Dd2 strain (AID 2302;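 active = growth inhibition above 50% at the single 2 µM test dose, taken to imply half-maximal potency below 2 µM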); conditions: P. falciparum Dd2 in RBCs, LDH growth readout, 72 h; at 2 µM; stronger effect = higher value
[2] = HepG2 cytotoxicity, primary screen, cytotoxicity control for P. falciparum antimalarial project, cell-based, ATP luminescence (AID 2303;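 active = inhibition above 50%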); conditions: HepG2 viability, 24-48 h, at 10 µM, stronger effect = higher value
[3] = molecular target: L-lactate dehydrogenase (Plasmodium falciparum (isolate CDC / Honduras)) (UniProt Q27743); test: PfLDH activity inhibition – cell lysate, 3D7 strain, counter-screen for P. falciparum growth inhibition project (AID 2304); conditions: P. falciparum 3D7 crude extract, LDH APAD/NBT absorbance; at 2 µM; stronger effect = higher value
[4] = inhibition of 3D7 malaria parasite growth – strain 3D7 (AID 2306); conditions: P. falciparum 3D7 erythrocytic growth, LDH absorbance, 72 h; at 2 µM; stronger effect = higher value
[5] = molecular target: Calcium-dependent protein kinase 1 (Plasmodium falciparum (isolate 3D7)) (UniProt P62344); test: PfCDPK1 kinase inhibitors, biochemical, TCAMS library (AID 1159585; cut-off not given, nearly all actives have IC50 up to about 0.98 µM;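 also: inhibitors leave more ATP so luminescence rises with inhibition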); conditions: recombinant PfCDPK1, Kinase-Glo ATP depletion luminescence
[6] = molecular target: Plasmodium falciparum protein kinase 6 (PK6, PF3D7_1337100) (UniProt Q8IDW1); test: PfPK6 kinase inhibitors, biochemical, TCAMS library (AID 1159586); conditions: recombinant PfPK6, Kinase-Glo ATP depletion luminescence
[7] = molecular target: Protein kinase 7 (PK7), Plasmodium falciparum 3D7 (PF3D7_0213400) (UniProt Q7YTF7); test: inhibition of Plasmodium PK7 catalytic activity – biochemical, TCAMS antimalarial set, Kinase-Glo luminescence (AID 1159587); conditions: recombinant PfPK7, Kinase-Glo ATP depletion luminescence
[8] = molecular target: Calcium-dependent protein kinase 4 (Plasmodium falciparum (isolate 3D7)) (UniProt Q8IBS5); test: PfCDPK4 kinase inhibitors, biochemical, TCAMS library (AID 1159588; cut-off not given, nearly all actives have IC50 up to about 0.91 µM); conditions: recombinant PfCDPK4, Kinase-Glo ATP depletion luminescence
Chain of Calcium-dependent protein kinase 4 (Plasmodium falciparum (isolate 3D7)) (Q8IBS5 whole entry, looked up): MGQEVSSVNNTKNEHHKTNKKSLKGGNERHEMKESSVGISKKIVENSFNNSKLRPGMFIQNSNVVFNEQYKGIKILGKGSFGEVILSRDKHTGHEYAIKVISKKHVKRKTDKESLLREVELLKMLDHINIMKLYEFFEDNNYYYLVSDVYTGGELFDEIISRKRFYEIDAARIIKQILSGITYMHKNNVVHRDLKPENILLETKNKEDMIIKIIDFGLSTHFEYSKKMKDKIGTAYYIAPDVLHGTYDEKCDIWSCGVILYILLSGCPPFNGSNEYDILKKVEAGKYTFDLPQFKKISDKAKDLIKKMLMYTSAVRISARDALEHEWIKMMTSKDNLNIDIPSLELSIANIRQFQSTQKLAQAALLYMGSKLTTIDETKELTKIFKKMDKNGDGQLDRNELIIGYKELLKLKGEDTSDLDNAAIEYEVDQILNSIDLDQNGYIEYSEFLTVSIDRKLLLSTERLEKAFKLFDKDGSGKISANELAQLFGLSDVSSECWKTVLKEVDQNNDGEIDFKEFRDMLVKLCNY

Chain of Calcium-dependent protein kinase 1 (Plasmodium falciparum (isolate 3D7)) (P62344 whole entry, looked up): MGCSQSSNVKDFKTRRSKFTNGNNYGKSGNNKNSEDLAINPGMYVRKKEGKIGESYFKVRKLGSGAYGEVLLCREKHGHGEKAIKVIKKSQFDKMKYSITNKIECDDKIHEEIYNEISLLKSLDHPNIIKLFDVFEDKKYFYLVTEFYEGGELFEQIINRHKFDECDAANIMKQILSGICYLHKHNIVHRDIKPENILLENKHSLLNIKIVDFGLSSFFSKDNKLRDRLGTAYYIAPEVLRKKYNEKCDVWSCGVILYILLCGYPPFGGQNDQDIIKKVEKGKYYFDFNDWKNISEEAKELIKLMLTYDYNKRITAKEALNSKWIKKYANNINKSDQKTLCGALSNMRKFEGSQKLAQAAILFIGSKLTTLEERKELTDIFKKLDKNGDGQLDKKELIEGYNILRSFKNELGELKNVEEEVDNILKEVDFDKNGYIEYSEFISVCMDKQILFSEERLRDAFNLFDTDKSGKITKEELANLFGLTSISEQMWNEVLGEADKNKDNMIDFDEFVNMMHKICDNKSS
Chain of L-lactate dehydrogenase (Plasmodium falciparum (isolate CDC / Honduras)) (Q27743 whole entry, looked up): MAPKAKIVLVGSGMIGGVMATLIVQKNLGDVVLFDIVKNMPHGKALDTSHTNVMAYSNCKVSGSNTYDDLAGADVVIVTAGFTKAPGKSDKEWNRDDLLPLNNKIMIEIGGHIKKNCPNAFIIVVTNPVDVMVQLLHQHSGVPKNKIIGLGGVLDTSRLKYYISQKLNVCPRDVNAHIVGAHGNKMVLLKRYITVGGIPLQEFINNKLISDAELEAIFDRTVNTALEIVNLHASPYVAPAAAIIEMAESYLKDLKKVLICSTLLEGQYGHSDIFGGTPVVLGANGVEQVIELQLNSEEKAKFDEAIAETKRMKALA
Chain of Protein kinase 7 (PK7), Plasmodium falciparum 3D7 (PF3D7_0213400) (Q7YTF7 1-343): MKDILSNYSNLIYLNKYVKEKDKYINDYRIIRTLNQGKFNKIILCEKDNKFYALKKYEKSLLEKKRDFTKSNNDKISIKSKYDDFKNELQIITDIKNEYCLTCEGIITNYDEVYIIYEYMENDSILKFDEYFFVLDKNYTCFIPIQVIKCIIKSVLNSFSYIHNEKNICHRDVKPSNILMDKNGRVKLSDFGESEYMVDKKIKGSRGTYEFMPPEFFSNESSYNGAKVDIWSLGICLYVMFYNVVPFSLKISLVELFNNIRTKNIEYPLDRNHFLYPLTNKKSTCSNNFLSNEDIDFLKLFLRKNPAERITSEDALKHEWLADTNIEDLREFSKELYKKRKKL
Chain of Plasmodium falciparum protein kinase 6 (PK6, PF3D7_1337100) (Q8IDW1 1-305): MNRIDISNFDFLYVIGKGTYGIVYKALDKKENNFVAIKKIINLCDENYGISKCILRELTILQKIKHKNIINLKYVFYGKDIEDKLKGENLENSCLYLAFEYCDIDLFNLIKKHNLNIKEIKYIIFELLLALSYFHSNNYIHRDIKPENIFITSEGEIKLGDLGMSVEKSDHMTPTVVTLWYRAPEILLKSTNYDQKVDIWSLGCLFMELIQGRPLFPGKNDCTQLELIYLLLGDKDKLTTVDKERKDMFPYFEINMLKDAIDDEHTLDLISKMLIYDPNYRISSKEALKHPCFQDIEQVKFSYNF

| Compound | growth inhibition [1] | inhibition [2] | inhibition [3] [%] | growth inhibition [4] | outcome [5] | outcome [6] | outcome [7] | outcome [8] |
| --- | --- | --- | --- | --- | --- | --- | --- | --- |
| Cc1ccc2nc3c(cc(C(=O)NCCc4ccccc4)c(=N)n3CCCOC(C)C)c(=O)n2c1 | 12% | 15% | 0 | 96% (active) | inactive | inactive | inactive | inactive |
| COc1ccc(C2c3cc(OC)c(OC)cc3C(=NO)C2C)cc1OC (stereo unspecified) | 6% | 20% | -2 | 90% (active) | inactive | inactive | inactive | inactive |
| COc1ccc(C(=O)Nc2cc(Cl)c3c(c2)C2CCCN2CC3)cc1C(F)(F)F (stereo unspecified) | 33% | 35% | -1 | 99% (active) | inactive | inactive | inactive | inactive |
| COc1ccc2cc(C(=O)NC3CCC(CCN4CCc5cc(C#N)ccc5C4)CC3)[nH]c2c1 (stereo unspecified) | -1% | 9% | -10 | 88% (active) | inactive | inactive | inactive | inactive |
| Cc1ccc2[nH]c(-c3ccc(C(=O)NCc4ccc(Cl)c(Cl)c4)cc3)nc2c1C | 26% | 19% | 5 | 96% (active) | inactive | inactive | inactive | inactive |
| Cc1nc2ccccc2n1C1C[C@H]2CC[C@@H](C1)N2CCCC1(c2ccccc2)CCN(C(=O)OCc2ccccc2)CC1 (stereo partly specified) | 29% | 46% | -4 | 90% (active) | inactive | inactive | inactive | inactive |
| COc1ccccc1CNC(=O)c1ccc(N2CCN(c3ccncc3)CC2)cn1 | 17% | 16% | 2 | 96% (active) | inactive | inactive | inactive | inactive |
| COc1cc2nc(N3CCC(CNC(=O)c4ccc(-c5ccccc5)cc4)CC3)nc(N)c2cc1OC | 92% (active) | 11% | -1 | 93% (active) | inactive | inactive | inactive | inactive |
| O=C(Nc1cccc(-c2ccc(-c3nc4ccccc4[nH]3)cc2)c1)c1ccncc1 | 58% (active) | 30% | -1 | 100% (active) | inactive | inactive | inactive | inactive |
| CCCCC(=O)Nc1nc2ccc([N+](=O)[O-])cc2s1 | 69% (active) | 9% | -5 | 91% (active) | inactive | inactive | inactive | inactive |
| Nc1cccc(-c2ccc3ccnc(N)c3c2)c1 | 66% (active) | 30% | -7 | 91% (active) | inactive | inactive | inactive | inactive |
| CCOc1cc(C)ccc1N1CCN(CCN2CCC(NC(=O)c3ccc(-c4ccc(C#N)cc4)cc3)CC2)CC1 | 3% | 9% | -1 | 84% (active) | inactive | inactive | inactive | inactive |
| CCN1CCN(c2cc(C)c3cc(NC(=O)c4ccc(N(CC)CC)cc4)ccc3n2)CC1 | 41% | 38% | 1 | 95% (active) | inactive | inactive | inactive | inactive |
| CN(C)CCOc1cccc(-c2cnc(N)c(-c3nc4ccc(S(C)(=O)=O)cc4[nH]3)c2)c1 | 82% (active) | 39% | 1 | 100% (active) | inactive | inactive | inactive | inactive |
| CN(Cc1cccc(F)c1)C1CCCN(c2cc(NC(=O)c3ccccc3)ccn2)C1 (stereo unspecified) | 50% (active) | 3% | -3 | 93% (active) | inactive | inactive | inactive | inactive |
| CCCNCc1ccc(-c2ccc(CN(CCOC)C(=O)/C=C/c3ccccc3C)cc2)nc1 | 39% | 13% | 2 | 95% (active) | inactive | inactive | inactive | inactive |
| Cc1cccc2[nH]c(-c3ccc(-c4cccc(CNCCNC(=O)c5ccnn5C)c4)s3)nc12 | 87% (active) | 17% | -4 | 102% (active) | inactive | inactive | inactive | inactive |
| Cc1noc(C)c1-c1cccc(CNCc2cccc(-c3ccc(-c4nc5ccccc5[nH]4)cc3)c2)c1 | 76% (active) | 27% | -2 | 100% (active) | inactive | inactive | inactive | inactive |
| c1ccc(Oc2ccc(Nc3ccnc4cc(-c5cccc(CN6CCOCC6)c5)ccc34)cc2)cc1 | 100% (active) | 14% | -1 | 101% (active) | inactive | inactive | inactive | inactive |

| Compound | growth inhibition [1] | inhibition [2] | inhibition [3] [%] | growth inhibition [4] | outcome [5] | outcome [6] | outcome [7] | outcome [8] |
| --- | --- | --- | --- | --- | --- | --- | --- | --- |
| CN1CCC(NCc2ccc(S(=O)(=O)Nc3ccc(Oc4cccc(Cl)c4)cc3)cc2)CC1 | 5% | 47% | 0 | 99% (active) | inactive | inactive | inactive | inactive |
| Cc1cccc2[nH]c(-c3cccc(-c4ccc(NC(=O)c5ccoc5)cc4)c3)nc12 | 56% (active) | 65% (active) | -5 | 99% (active) | inactive | inactive | inactive | inactive |
| COc1ccc(NC(=O)/C=C/c2cc(Br)ccc2F)cc1OCCN(C(C)C)C(C)C | 14% | 22% | -3 | 100% (active) | inactive | inactive | inactive | inactive |
| COc1cccc2cc(C(=O)N[C@@H](CC(C)C)C(=O)N[C@H](/C=N/NC(=O)N3CCN(C)CC3)CCc3ccccc3)oc12 | 73% (active) | 1% | 4 | 85% (active) | inactive | inactive | inactive | inactive |
| COc1cccc2c(Nc3ccccc3C)nc(Nc3ccccc3C)nc12 | 36% | 9% | 4 | 95% (active) | inactive | inactive | inactive | inactive |
| COc1cc(CN=C(Nc2ccc(-c3ccccc3)cc2)Nc2ccc(C#N)cc2O)cc(OC)c1 | 64% (active) | -4% | 5 | 95% (active) | inactive | inactive | inactive | inactive |
| Cc1cc(C(=O)Nc2ccc3c(c2)CCN3C2CCN(Cc3cc(F)cc(F)c3F)C2)no1 (stereo unspecified) | 96% (active) | -5% | 0 | 95% (active) | inactive | inactive | inactive | inactive |
| Oc1ccc2[nH]c(-c3ccc(OC(F)(F)F)cc3)nc2c1CNC1CCCC1 | 97% (active) | 32% | 0 | 99% (active) | inactive | inactive | inactive | inactive |
| CC(C)N(Cc1cnc2nc(N)nc(N)c2n1)c1ccc(Cl)c(Cl)c1 | 98% (active) | 63% (active) | -3 | 101% (active) | inactive | inactive | inactive | inactive |
| c1cc(Nc2nc(-c3ccc(-c4csc(Nc5ccncc5)n4)cc3)cs2)ccn1 | 99% (active) | 91% (active) | -4 | 100% (active) | inactive | inactive | inactive | inactive |
| O=C(NCCCCCN1CCC(c2c[nH]c3ccccc23)CC1)Nc1ccc(Cl)c(Cl)c1 | -4% | 42% | 6 | 92% (active) | inactive | inactive | inactive | inactive |
| Cc1cccc(CNc2nc(C)cc(N[C@@H](Cc3ccccc3)C(=O)NCc3cccc(F)c3)n2)c1 | 82% (active) | 39% | -2 | 101% (active) | inactive | inactive | inactive | inactive |
| CC1(C)N=C(N)N=C(N)N1OCCOc1cccc(C(F)(F)F)c1 | 97% (active) | 67% (active) | -2 | 93% (active) | inactive | inactive | inactive | inactive |
| N#Cc1ccc(NC(=NC2CCN(Cc3ccccc3)CC2)Nc2ccccc2Cl)c(O)c1 | 97% (active) | 31% | 0 | 101% (active) | inactive | inactive | inactive | inactive |
| COc1ccccc1C1CC(c2ccccc2)=NN1C(=O)c1ccco1 (stereo unspecified) | 95% (active) | 12% | -2 | 97% (active) | inactive | inactive | inactive | inactive |
| O=C(CNC1CCCCC1)Nc1cccc(C(=O)Nc2cccc(C(F)(F)F)c2)c1 | 80% (active) | 17% | -6 | 93% (active) | inactive | inactive | inactive | inactive |
| CCOc1cccc(C(=O)Nc2cccc(CN3CCCN(Cc4ccc(O)cc4)CC3)c2)c1 | 31% | 23% | 1 | 91% (active) | inactive | inactive | inactive | inactive |
| Cc1cccc(NC(=O)c2cnc(N3CCN(c4ccncc4)CC3)c(Cl)c2)c1 | 54% (active) | 36% | -2 | 100% (active) | inactive | inactive | inactive | inactive |
